# Measurements taken from PubChem BioAssay (Tox21).
# Records with an inconclusive call do not appear. Where a call stands in place of a potency, no number is given. Active and inactive are the calls of the source. Unless noted, calls follow the shape of the full dose curve.
# Experiment: qHTS assay to identify small molecule agonists of the hypoxia (HIF-1) signaling pathway (AID 1224846; active = well fitted activation curve with a large enough effect in the signal ratio in the repeat runs, not every such curve was filed as active; the % refers to the signal ratio)
# Conditions: HRE-bla ME-180 cells, beta-lactamase ratio, 17 h; series mostly up to 76.8 µM
# In short: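 Hypoxia-pathway activation was scored as increased beta-lactamase from an HRE-controlled reporter in ME-180 cells; plated at 2,000 cells per well with 0.5% dialyzed FBS, they were exposed 17 hrs to compounds and then given CCF4-AM.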
row,SMILES,outcome
1,CC1(C)OC[C@@H](COC(=O)CCc2ccc(OC[C@@H](O)CNCCNC(=O)N3CCOCC3)cc2)O1,inactive
2,CN(C)CCN(C)CCN(C)C,inactive
3,CCCOC(=O)CC,inactive
4,CC1CCC(CO)CC1 (stereo not drawn),inactive
5,CC(C)CC(C)(N)C#N (stereo not drawn),inactive
6,c1coc(CNc2ncnc3nc[nH]c23)c1,inactive
7,C1CCC2(CCCCO2)OC1,inactive
8,COCCOC[C@H](CC1(C(=O)NC2CCC(C(=O)O)CC2)CCCC1)C(=O)Oc1ccc2c(c1)CCC2 (stereo partly drawn),inactive
9,CN(C)CCCCCCN(C)C,inactive
10,CCCn1cc[n+](C)c1C,inactive
11,CCCO[Si](OCCC)(OCCC)OCCC,inactive
12,NC(=O)NC1N=C([O][Al])NC1=O (stereo not drawn),inactive
13,COc1ccccc1OCC1CNC(=O)O1 (stereo not drawn),inactive
14,O=C(O)CNC(=O)c1ccccc1,inactive
15,[O-][n+]1cccc(CO)c1,inactive
16,CC(C)C1CCC(O)CC1 (stereo not drawn),inactive

row,SMILES,outcome
1,CCOC(=O)c1ccccc1,inactive
2,O=C1c2ccccc2C(=O)c2cc(O)ccc21,inactive
3,CCOc1ccccc1OCC,inactive
4,CCCCOCCOC(=O)COc1cc(Cl)c(Cl)cc1Cl,inactive
5,CC(C)COC(=O)c1ccc(N)cc1,inactive
6,Cc1coc2ccccc2c1=O,inactive
7,CCCCCCCCCC[N+](C)(C)[O-],inactive
8,O=C(c1ccccc1O)c1ccccc1O,inactive
9,NC(=O)Cc1cccc2ccccc12,inactive
10,C=C(C)C(=O)OCCOCCOCCOCCOC(=O)C(=C)C,inactive
11,CC12CCC(C(=O)C1=O)C2(C)C (stereo not drawn),inactive
12,COc1cc(C)nc(-n2nc(C)cc2OC)n1,inactive
13,CCCC[N+](C)(CCCC)CCCC,inactive
14,O=Cc1cccc(Br)c1,inactive
15,CCOc1c(N2CCOCC2)cnn(C)c1=O,inactive

# Experiment: qHTS assay to identify small molecule agonists of H2AX - cell viability counter screen (AID 1224847); also: top concentration of the series differs between compounds; nearly all actives have a fitted effect of over 30% in size
# Conditions: CHO-K1 viability, CellTiter-Glo luminescence, 3 h; series mostly up to 154 µM
# In short: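 We seed wild-type CHO-K1 cells overnight, treat them for 3 hr at 37C with compounds in 15-concentration series, and quantify remaining viability by CellTiter-Glo luminescence.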
row,SMILES,outcome
1,CC1(C)OC[C@@H](COC(=O)CCc2ccc(OC[C@@H](O)CNCCNC(=O)N3CCOCC3)cc2)O1,inactive
2,CN(C)CCN(C)CCN(C)C,inactive
3,CN(C)C(=O)Oc1cccc([N+](C)(C)C)c1,inactive
4,CC1CCC(CO)CC1 (stereo not drawn),inactive
5,CC(C)CC(C)(N)C#N (stereo not drawn),inactive
6,c1coc(CNc2ncnc3nc[nH]c23)c1,inactive
7,COCCOC[C@H](CC1(C(=O)NC2CCC(C(=O)O)CC2)CCCC1)C(=O)Oc1ccc2c(c1)CCC2 (stereo partly drawn),inactive
8,CCC1C(=O)OCC1Cc1cncn1C (stereo not drawn),inactive
9,CCCn1cc[n+](C)c1C,inactive
10,NC(=O)NC1N=C([O][Al])NC1=O (stereo not drawn),inactive
11,C[N+]1(C)[C@@H]2CC(OC(=O)[C@H](CO)c3ccccc3)C[C@H]1[C@@H]1O[C@@H]12 (stereo partly drawn),inactive
12,O=C(O)CNC(=O)c1ccccc1,inactive
13,[O-][n+]1cccc(CO)c1,inactive
14,CCOC(=O)c1ccccc1,inactive
15,COc1cc2c(cc1OC)-c1cc3ccc(OC)c(OC)c3c[n+]1CC2,inactive
16,O=C1c2ccccc2C(=O)c2cc(O)ccc21,inactive
17,CCOc1ccccc1OCC,inactive
18,CC(C)COC(=O)c1ccc(N)cc1,inactive
19,COC(=O)C1=C(C)NC(C)=C(C(=O)OC(C)C)C1c1cccc2nonc12 (stereo not drawn),inactive
20,NCCCC[C@H](N[C@@H](CCc1ccccc1)C(=O)O)C(=O)N1CCC[C@H]1C(=O)O,inactive
21,Cc1coc2ccccc2c1=O,inactive
22,O=C(c1ccccc1O)c1ccccc1O,inactive
23,NC(=O)Cc1cccc2ccccc12,inactive
24,CC12CCC(C(=O)C1=O)C2(C)C (stereo not drawn),inactive
25,O=Cc1cccc(Br)c1,inactive
26,CCOc1c(N2CCOCC2)cnn(C)c1=O,inactive

# Experiment: qHTS assay to identify small molecule antagonists of the estrogen related receptor (ERR) signaling pathway from Tox21 library (AID 1224848; active = well fitted inhibition curve with a large enough effect in the repeat runs; also: nearly all actives have a fitted effect of over 50% in size; also: potency is read from the fitted curve at half-maximal effect)
# Conditions: ERR reporter cell line, luciferase antagonist mode, 18 h; series mostly up to 92.4 µM
# In short: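 Screening used an ERR reporter line supplied by NTP, exposed for 18 h at 37 C to library compounds delivered in DMSO. Signal was luciferase luminescence developed with ONE-Glo at room temperature for 30 min.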
row,SMILES,Potency
1,CC1(C)OC[C@@H](COC(=O)CCc2ccc(OC[C@@H](O)CNCCNC(=O)N3CCOCC3)cc2)O1,inactive
2,COCCOC[C@H](CC1(C(=O)NC2CCC(C(=O)O)CC2)CCCC1)C(=O)Oc1ccc2c(c1)CCC2 (stereo partly drawn),inactive
3,CN(C)CCCCCCN(C)C,inactive
4,CCCO[Si](OCCC)(OCCC)OCCC,inactive
5,COc1ccccc1OCC1CNC(=O)O1 (stereo not drawn),inactive
6,CCOC(=O)c1ccccc1,inactive
7,COc1cc2c(cc1OC)-c1cc3ccc(OC)c(OC)c3c[n+]1CC2,24.6 µM (active)
8,CCOc1ccccc1OCC,inactive
9,CC(C)COC(=O)c1ccc(N)cc1,inactive
10,Cc1ccnc(NS(=O)(=O)c2ccc(N)cc2)n1,inactive
11,CCCCCCCCCC[N+](C)(C)[O-],inactive
12,COc1cc(C)nc(-n2nc(C)cc2OC)n1,inactive
13,O=Cc1cccc(Br)c1,inactive

# Experiment: qHTS assay to identify small molecule agonists of the estrogen related receptor (ERR) signaling pathway from Tox21 library (AID 1224849); also: nearly all actives have a fitted effect of over 15% in size
# Conditions: ERR reporter cell line, ONE-Glo luciferase, 18 h; series mostly up to 92.4 µM
# In short: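 Six hours post-seeding at 37 C/5% CO2, ERR cells receive DMSO-solubilised compounds; after 18 h at 37 C, ONE-Glo reagent is applied and luminescence recorded.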
row,SMILES,outcome
1,CC1(C)OC[C@@H](COC(=O)CCc2ccc(OC[C@@H](O)CNCCNC(=O)N3CCOCC3)cc2)O1,inactive
2,COCCOC[C@H](CC1(C(=O)NC2CCC(C(=O)O)CC2)CCCC1)C(=O)Oc1ccc2c(c1)CCC2 (stereo partly drawn),inactive
3,CN(C)CCCCCCN(C)C,inactive
4,CCCO[Si](OCCC)(OCCC)OCCC,inactive
5,COc1ccccc1OCC1CNC(=O)O1 (stereo not drawn),inactive
6,CCOC(=O)c1ccccc1,inactive
7,COc1cc2c(cc1OC)-c1cc3ccc(OC)c(OC)c3c[n+]1CC2,inactive
8,CCOc1ccccc1OCC,inactive
9,Cc1ccnc(NS(=O)(=O)c2ccc(N)cc2)n1,inactive
10,COC(=O)C1=C(C)NC(C)=C(C(=O)OC(C)C)C1c1cccc2nonc12 (stereo not drawn),inactive
11,CCCCCCCCCC[N+](C)(C)[O-],inactive
12,COc1cc(C)nc(-n2nc(C)cc2OC)n1,inactive
13,O=Cc1cccc(Br)c1,inactive
